Source: the supplement of paper PMC6555819

Experiments:
Test in all cases: PBM binding z-score (relative to random genomic background probes); higher = stronger binding; sequences stand for … in GC…GCGATTGACAGCGTAGAATGAAGG
[1] = test system: RARb homodimer (NR concentration 270 nM)
Procedure, shortened: (§1)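 Ligand-free nuclear receptor dimers were applied to custom Agilent 4×180K protein-binding microarrays whose double-stranded probes carried direct-repeat seeds, single-nucleotide variants, half-site ablations and random human genomic background sequences in 34-nt variable regions. Incubation lasted 1 h. Binding z-scores were computed against the random background probes from regression-normalized fluorescence.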

[2] = test system: RARg:RXRa (NR concentration 270 nM, RXRa partner concentration 90 nM)
Procedure, shortened: as §1

[3] = test system: RARg homodimer (NR concentration 270 nM)
Procedure, shortened: as §1

[4] = test system: RXRa DBDmut IVT, anti-RXR (DBD mutation: RXRa K156A/R161A, NR concentration 90 nM)
Procedure, shortened: as §1

[5] = test system: RXRa homodimer (NR concentration 180 nM)
Procedure, shortened: as §1

[6] = test system: THRa:RXRa (NR concentration 90 nM, RXRa partner concentration 90 nM)
Procedure, shortened: as §1

[7] = test system: THRa homodimer (NR concentration 90 nM)
Procedure, shortened: as §1

[8] = test system: VDR:RXRa (NR concentration 270 nM, RXRa partner concentration 90 nM)
Procedure, shortened: as §1

[9] = test system: VDR homodimer (NR concentration 270 nM)
Procedure, shortened: as §1

| Sequence | PBM binding z-score [1] | PBM binding z-score [2] | PBM binding z-score [3] | PBM binding z-score [4] | PBM binding z-score [5] | PBM binding z-score [6] | PBM binding z-score [7] | PBM binding z-score [8] | PBM binding z-score [9] |
| --- | --- | --- | --- | --- | --- | --- | --- | --- | --- |
| TGTAGTTGGTCAAAGGTCACACACTCGAAATGCG | 4.97 | 7.09 | 6.06 | 1.24 | 8.07 | 4.1 | 2.18 | 5.19 | 2.51 |
| TCATATAGGTAAAAGGGGAAAGTCGGTGTGGTAA | 0.789 | 0.447 | 0.236 | 1.95 | 1.19 | 0.512 | 0.383 | 0.861 | 0.386 |
| ATATGTAGGTTACATCCGGGTCAATCAGGCTATG | 3.12 | 3.95 | 2.2 | 0.665 | 3.37 | 3.8 | 2.33 | 3.59 | 1.72 |
| AGAATGAGGTTATTAAGATCAGAGAATTGCGGTC | 0.575 | 1.21 | 0.933 | 1.88 | 1.7 | 2.06 | 0.584 | 2.56 | 1.11 |
| AGAATGAGGTTAAGCTCAGGGAAACAGAATACAT | 0.601 | 2.43 | 1.72 | 1.26 | 2.59 | 2.67 | 0.503 | 1.26 | -0.00367 |
| TCTGCTAGGACAGTTGGTCAGCTAACGAGCTGCC | -0.304 | -0.493 | -0.356 | -0.0894 | -0.639 | -0.274 | -0.784 | -0.792 | -1.13 |
| ATCTCTAGATAAGACTCAGTTCAGTGAAGAACGC | 0.0113 | -0.0447 | 0.323 | 0.327 | -0.154 | 0.116 | -0.107 | 0.209 | 1.02 |
| CATACAGGGCCAGCTAGGCCAGAGTAGGGACGGC | -0.0405 | 0.0438 | 0.566 | -1.28 | -0.173 | -0.0247 | -0.492 | -0.78 | -0.491 |
| ACTTACGGGTCAACGAGATTATAGCACGCGTATA | 2.96 | 5.12 | 4.89 | 2.05 | 5.72 | 2.67 | 0.499 | 5 | 1.35 |
| GCATTTAGGTAATACAAGGTGAAAGTCCGATTGT | 1.06 | 0.319 | 0.48 | 0.617 | 0.375 | 3.89 | 1.59 | 0.176 | 0.0936 |
| CCTCGGAGGACAATAGGAGGTCAGAGCTGCCAGA | 3.18 | 2.71 | 2.63 | -0.00493 | 1.64 | 2.43 | 0.711 | 1.51 | 0.843 |
| TCTCGGAGGACACGAAAGGTCAGGGCTCGACATC | 4.94 | 4.98 | 5.69 | 1.1 | 4.39 | 3.83 | 2 | 3.43 | 0.976 |
| GCTATTTGGTCAGTAAAAGGTCACACACCGGTCG | 5.41 | 5.36 | 4.76 | 0.964 | 5.44 | 3.91 | 2.43 | 4.32 | 2 |
| ACCGAAAGGTCGAGGTGAGTATAGAGAAAGGGAA | 2.81 | 4.28 | 4.43 | 0.832 | 4.35 | 2.94 | 0.707 | 2.82 | 0.402 |
| CCTTACGGGTCTCGAGGTTATAGCACGACGAGCG | 0.421 | 0.66 | 0.422 | -0.815 | 1.27 | 1.05 | -0.08 | 0.479 | 0.435 |
| CCTCGGCGGACAGAAGGTCAGAGCTGTCCGCTTT | 2.77 | 2.53 | 1.99 | -0.44 | 1.64 | 1.05 | -0.714 | 0.473 | -0.703 |
| CATACTAGGTCACCGGAAGGTCAAAGTCCGCATG | 5.62 | 8.44 | 7.45 | 2.21 | 6.33 | 4.43 | 3.31 | 6.08 | 3.9 |
| GCATATAGGTAATACAAGCTGAAAGTCCGATTGT | -0.29 | 0.165 | 0.41 | 0.344 | 0.524 | -0.299 | -0.467 | -0.105 | -0.000967 |
| ATACCAAGGTGATCCTGAGGTCGTTGATACTAAC | 1.82 | 2.54 | 0.948 | 0.968 | 2.08 | 3.67 | 2.52 | 3.42 | 2.87 |
| ACTGTTAGTTGACTTAGGGCAACCGATACGACGC | 1.09 | 1.22 | 1.25 | 0.609 | 0.472 | 1.51 | 0.731 | 0.59 | 0.453 |
| CGGACGAGGGCATGAGTTGATAGCAAATGCCGAT | 0.742 | 1.16 | 1.89 | 2.01 | 0.928 | 1.17 | -0.188 | 1.21 | 1.46 |
| CAAACTAGATCACGAAAGGTCAAAGTCGAATGAC | 4.84 | 5.87 | 5.31 | 1.47 | 6.64 | 3.96 | 1.07 | 4.79 | 2.71 |
| ATCTCTAGGTAGAGATAGTTCAGTGAATGCAAAT | 0.368 | 0.166 | 0.357 | -0.163 | 0.115 | 0.148 | -0.22 | 0.159 | 0.338 |
| TACACAGGGTCAAAGGCCAGAGTACGAATGTCGA | 3.22 | 5.65 | 5.36 | 3 | 7.62 | 3.5 | 0.79 | 4.89 | 3.23 |
| AGTCAAAGTTAACTAGGTAACGTAAGATTCAGCT | -0.331 | 0.302 | 0.566 | -0.266 | 0.258 | 0.564 | -0.252 | -0.0453 | -0.183 |
| TCTAGCAGGCCGGAGGGTCACTCAAGAGGTACGG | 2.33 | 2.01 | 1.52 | 0.00965 | 2.13 | 1.44 | -0.391 | 1.03 | 0.104 |
